In PubChem BioAssay (NCATS):
Results filed as inconclusive are left out. A call without a number means that no potency is given here. Activity calls are given as the source filed them. The call rests on the fitted dose curve; in most records, active means well fitted inhibition curve with a large enough effect; inconclusive means small, poorly fitted or top-dose-only effect; inactive means no such curve, though single readings can be large or run the other way.

Assay: Primary qHTS for inhibitors of nuclear receptor binding SET domain protein 2 (NSD2) in an RCH-ACV wild type WT cells (2C) (AID 1645877); further: nearly all actives have a fitted effect of over 70% in size
Details: RCH-ACV (leukaemia line) NSD2 WT (2C) viability, CellTiter-Glo, 72 h; series mostly up to 44.9 µM

SMILES	Potency	activity change, negative = cell killing
O=C(O[C@H]1[C@@H]2C[C@@H]3OC[C@](O)([C@@H]1Cl)[C@H]2C(O[C@@H]1O[C@H](CO)[C@@H](O)[C@H](O)[C@H]1O)O3)c1ccc(O)c(O)c1 (some centres undefined)	inactive	–
CCn1cc(NC(=S)Nc2cc(Cl)ccc2OC)c(C(N)=O)n1	inactive	–
CC1=CC(=O)C(=C(C)C)CC2C1CCC2(C)O (centres undefined)	inactive	–
CC1(C)C2CC=C(COC3OC(COC4OCC(O)(CO)C4O)C(O)C(O)C3O)C1C2 (centres undefined)	inactive	–
C=C(C(=O)O)C1CCC2(C)CCC(O)C(=C)C2C1 (centres undefined)	inactive	–
C[C@@H]1O[C@@H](O[C@H]2[C@H](OC(=O)[C@]34CCC(C)(C)C[C@H]3C3=CCC5[C@@]6(C)C[C@H](O)[C@H](O[C@@H]7O[C@H](CO)[C@@H](O)[C@H](O)[C@H]7O)[C@@](C)(CO)C6[C@H](O)C[C@@]5(C)[C@]3(C)CC4)OC[C@H](O)[C@@H]2O)[C@H](O)[C@H](O)[C@H]1O[C@@H]1OC[C@@H](O)[C@H](O[C@@H]2OC[C@](O)(CO)[C@H]2O)[C@H]1O (some centres undefined)	–	-13.7% [at 9.23 µM] (inactive)
CC12CCC(OC3OC(CO)C(O)C(OC4OC(CO)C(O)C(O)C4O)C3O)CC1CCC1C2CCC2(C)/C(=C3/COC(=O)C3)CCC12O (centres undefined)	inactive	–
O=C(c1ccc2nccnc2c1)N1CCCCC1	inactive	–
C[C@@H]1CC[C@]2(C(=O)O[C@@H]3O[C@H](CO)[C@@H](O)[C@H](O)[C@H]3O)CC[C@]3(C)C(=CCC4[C@@]5(C)C[C@@H](O)[C@H](O)[C@](C)(C(=O)O)C5CC[C@]43C)[C@@H]2[C@]1(C)O (some centres undefined)	inactive	–
